Measured values: PubChem BioAssay (NCATS)
Records with an inconclusive call do not appear. Calls of active or inactive are those of the source. Unless noted, the call rests on the fitted dose curve; in most records, active means well fitted curve in the direction sought with a large enough effect; inconclusive means small, poorly fitted or top-dose-only effect, or another doubt; inactive means no such curve, though single readings can be large; an effect the other way counts as inactive or inconclusive.

How the values were obtained:
[1] = qHTS for Inhibitors of the Functional Ribonucleoprotein Complex (vRNP) of Lassa (LASV) Arenavirus: LASV Primary Screen - GLuc reporter signal (AID 1347082; calls by dose curve; tested in HEK293 reporter line; further: series mostly up to about 57 µM; nearly all actives have a fitted effect of over 60% in size)
[2] = qHTS for Inhibitors of the Functional Ribonucleoprotein Complex (vRNP) of Lassa (LASV) Arenavirus: Viability assay - alamar blue signal for LASV Primary Screen (AID 1347083; calls by dose curve; tested in HEK293 reporter line; further: series mostly up to about 57 µM; nearly all actives have a fitted effect of over 80% in size)
[3] = qHTS for Inhibitors of the Functional Ribonucleoprotein Complex (vRNP) of Lymphocytic Choriomeningitis Arenaviruses (LCMV): Viability assay - alamar blue signal for LCMV Primary Screen (AID 1347085; calls by dose curve; tested in HEK293 reporter line; further: series mostly up to about 57 µM; nearly all actives have a fitted effect of over 80% in size)
[4] = molecular target: Nucleoprotein (Lymphocytic choriomeningitis virus (strain Armstrong)) (UniProt P09992); experiment: qHTS for Inhibitors of the Functional Ribonucleoprotein Complex (vRNP) of Lymphocytic Choriomeningitis Arenaviruses (LCMV): LCMV Primary Screen - GLuc reporter signal (AID 1347086; calls by dose curve; further: series mostly up to about 57 µM; nearly all actives have a fitted effect of over 70% in size)
[5] = qHTS of pediatric cancer cell lines to identify multiple opportunities for drug repurposing: Primary screen for TC32 cells (AID 1347089); further: nearly all actives have a fitted effect of over 60% in size
Outline: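 TC32 cells, 500-1,000/well in growth medium, compound-treated 48 h at 37 °C; viability from CellTiter-Glo luminescence. Primary screen: MIPE 11-point (0.78 nM–46 µM final), NPC 8-point (0.59 nM–46 µM final); confirmatory at 11-point dilutions.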

[6] = qHTS of pediatric cancer cell lines to identify multiple opportunities for drug repurposing: Primary screen for DAOY cells (AID 1347090); further: series mostly up to about 46 µM; nearly all actives have a fitted effect of over 55% in size
Outline: (§1)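 Eight- or eleven-point concentration series, 48 h treatment at 37 degrees C in growth media; readout CellTiter-Glo luminescence. Potency and efficacy were taken from the concentration-response curves.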

[7] = qHTS of pediatric cancer cell lines to identify multiple opportunities for drug repurposing: Primary screen for SJ-GBM2 cells (AID 1347091)
Outline: as §1

[8] = qHTS of pediatric cancer cell lines to identify multiple opportunities for drug repurposing: Primary screen for A673 cells (AID 1347092); further: nearly all actives have a fitted effect of over 45% in size
Outline: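 A673 cells (500-1,000 cells/well) were treated 48 hours at 37 degrees C with compounds at 11-point (0.78 nM to 46 µM) or 8-point (0.59 nM to 46 µM) dilutions. Viability read by CellTiter-Glo luminescence; concentration-response curves fitted.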

[9] = qHTS of pediatric cancer cell lines to identify multiple opportunities for drug repurposing: Primary screen for SK-N-MC cells (AID 1347093); further: series mostly up to about 46 µM
Outline: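 Metabolically active cells were quantified by ATP-dependent luminescence (CellTiter-Glo, 15 min at room temperature) following 48 h treatment. Cells had been plated at 500-1,000 per well and settled for 5 h beforehand.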

[10] = qHTS of pediatric cancer cell lines to identify multiple opportunities for drug repurposing: Primary screen for BT-37 cells (AID 1347094); further: series mostly up to about 57 µM
Outline: (§2)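 Plated cells (500-1,000 per well, growth media) were allowed to settle for 5 hours, treated with compound dilutions for 48 hours, then lysed with CellTiter-Glo for 15 min at room temperature before luminescence reading.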

[11] = qHTS of pediatric cancer cell lines to identify multiple opportunities for drug repurposing: Primary screen for NB-EBc1 cells (AID 1347095)
Outline: as §2

[12] = qHTS of pediatric cancer cell lines to identify multiple opportunities for drug repurposing: Primary screen for U-2 OS cells (AID 1347096); further: nearly all actives have a fitted effect of over 50% in size
Outline: (§3)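 Cells (500-1,000/well) in growth media were settled 5 h at 37 degrees C, then given compounds for 48 h. Viability was read as CellTiter-Glo luminescence. Primary runs used MIPE at 11 points (0.78 nM-46 µM) and NPC at 8 points (0.59 nM-46 µM); follow-ups used 11 points.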

[13] = qHTS of pediatric cancer cell lines to identify multiple opportunities for drug repurposing: Primary screen for Saos-2 cells (AID 1347097); further: nearly all actives have a fitted effect of over 40% in size
Outline: as §2

[14] = qHTS of pediatric cancer cell lines to identify multiple opportunities for drug repurposing: Primary screen for SK-N-SH cells (AID 1347098);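 further: DMSO served as neutral control and bortezomib at 2.3 µM as positive control; nearly all actives have a fitted effect of over 65% in size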
Outline: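 Cells (500-1,000/well) rested 5 h, then received compounds for 48 h; metabolically active cells were measured by CellTiter-Glo luminescence. Final concentrations spanned up to 46 µM (MIPE, 11-point) or 0.59 nM-46 µM (NPC, 8-point) in primary screens, 11-point in follow-ups.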

[15] = qHTS of pediatric cancer cell lines to identify multiple opportunities for drug repurposing: Primary screen for NB1643 cells (AID 1347099); further: nearly all actives have a fitted effect of over 50% in size
Outline: as §2

[16] = qHTS of pediatric cancer cell lines to identify multiple opportunities for drug repurposing: Primary screen for LAN-5 cells (AID 1347100)
Outline: as §3

Measured: Potency

Sequence of Nucleoprotein (Lymphocytic choriomeningitis virus (strain Armstrong)) (P09992 whole entry, looked up): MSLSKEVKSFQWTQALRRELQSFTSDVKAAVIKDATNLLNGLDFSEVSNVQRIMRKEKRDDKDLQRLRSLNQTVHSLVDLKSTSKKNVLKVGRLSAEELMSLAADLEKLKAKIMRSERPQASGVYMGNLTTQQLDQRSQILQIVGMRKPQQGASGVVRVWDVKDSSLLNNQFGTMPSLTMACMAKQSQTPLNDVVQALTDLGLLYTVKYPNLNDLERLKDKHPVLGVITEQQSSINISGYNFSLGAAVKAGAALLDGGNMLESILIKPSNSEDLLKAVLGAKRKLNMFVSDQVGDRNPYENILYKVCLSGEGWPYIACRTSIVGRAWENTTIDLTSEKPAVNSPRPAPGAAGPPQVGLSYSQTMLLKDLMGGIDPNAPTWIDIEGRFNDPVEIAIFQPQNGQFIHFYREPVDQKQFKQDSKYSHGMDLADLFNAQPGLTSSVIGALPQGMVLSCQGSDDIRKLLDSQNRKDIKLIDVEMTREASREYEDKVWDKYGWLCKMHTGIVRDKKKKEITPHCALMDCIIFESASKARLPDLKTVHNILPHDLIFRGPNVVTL

O=C(N[C@H]1N=C(c2ccccc2F)c2cccc3c2N(CC3)C1=O)c1cc2ccccc2[nH]1
inactive: all assays above

COP(=S)(OC)Oc1ccc(Sc2ccc(OP(=S)(OC)OC)cc2)cc1
inactive: all assays above

CCCCCCCC/C=C\CCCCCCCCN
inactive: [1] | [2] | [3] | [4]

CN1C[C@@H](NS(=O)(=O)N(C)C)C[C@@H]2c3cccc4c3c(cn4C)C[C@H]21
inactive: all assays above

CCOC(=O)c1cncn1C(C)c1ccccc1 (stereo unspecified)
inactive: all assays above

COCC(=O)N(c1c(C)cccc1C)C(C)C(=O)OC (stereo unspecified)
inactive: all assays above

OC(O)C(Cl)(Cl)Cl
inactive: all assays above

CCN1CCCC1CNC(=O)C(O)(c1ccccc1)c1ccccc1 (stereo unspecified)
inactive: all assays above

CC(C)NCC(O)c1ccc(N)c(C#N)c1 (stereo unspecified)
not listed: [12]
inactive: all other assays above

CC(Cc1ccccc1)NCCCCl (stereo unspecified)
inactive: all assays above

CC(Cc1ccc2c(c1)OCO2)NO (stereo unspecified)
inactive: all assays above

CCCCC1C(=O)NC(=O)N(C2CCCCC2)C1=O (stereo unspecified)
not listed: [12]
inactive: all other assays above

CC(C)C(Br)C(=O)NC(N)=O (stereo unspecified)
inactive: all assays above

CCCC[N+]1(C)[C@@H]2CC(OC(=O)[C@H](CO)c3ccccc3)C[C@H]1[C@@H]1O[C@@H]12 (stereo partly specified)
inactive: all assays above

CCCOC(=O)Cc1ccc(OCC(=O)N(CC)CC)c(OC)c1
inactive: all assays above

CO/N=C(\C(=O)O)c1csc(NC(=O)CCl)n1
inactive: [1] | [2] | [3] | [4]

Nc1ccccc1C(=O)OCC(O)CO (stereo unspecified)
inactive: all assays above

CCOC(=O)NC(C)(C)Cc1ccc(Cl)cc1
not listed: [13]
inactive: all other assays above
